PubChem BioAssay (NCATS)
Records with an inconclusive call do not appear. Active and inactive are the calls of the source. Unless noted, the call rests on the fitted dose curve; in most records, active means well fitted curve in either direction with a large enough effect (not every such curve was filed as active); inconclusive means small, poorly fitted or top-dose-only effect, or another doubt; inactive means flat fitted curve, though single readings scatter.

Legend:
[1] = biological target: Lysosomal acid glucosylceramidase (Homo sapiens) (UniProt P04062); experiment: Glucocerebrosidase-p2 (AID 348; in the data active means potency below about 10 µM; further: potency means the concentration at half of the fitted maximal effect); conditions: purified GBA, blue fluorogenic substrate, 40 min
Lysosomal acid glucosylceramidase (Homo sapiens), sequence (P04062 whole entry, looked up): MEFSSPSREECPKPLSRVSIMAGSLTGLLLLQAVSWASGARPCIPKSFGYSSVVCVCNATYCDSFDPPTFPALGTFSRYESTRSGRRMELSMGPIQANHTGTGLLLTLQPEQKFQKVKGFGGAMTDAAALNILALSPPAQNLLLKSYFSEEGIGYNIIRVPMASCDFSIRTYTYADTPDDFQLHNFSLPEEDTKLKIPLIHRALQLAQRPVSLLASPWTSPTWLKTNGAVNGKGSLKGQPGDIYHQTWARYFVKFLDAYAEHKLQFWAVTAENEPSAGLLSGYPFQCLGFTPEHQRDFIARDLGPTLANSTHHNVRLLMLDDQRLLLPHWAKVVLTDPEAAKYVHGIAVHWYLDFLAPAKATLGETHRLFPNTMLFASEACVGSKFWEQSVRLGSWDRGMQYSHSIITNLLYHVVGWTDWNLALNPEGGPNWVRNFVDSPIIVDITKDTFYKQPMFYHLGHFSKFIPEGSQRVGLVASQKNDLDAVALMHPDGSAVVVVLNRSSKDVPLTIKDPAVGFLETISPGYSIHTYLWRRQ
Summary of the method: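 Normal human glucocerebrosidase (0.2 nM) with blue fluorogenic substrate (80 uM final) in citrate/phosphate pH 5.9 with 10mM sodium taurocholate, 0.01% tween-20; 40 min RT, NaOH/glycine stop; fluorescence Ex 365/Em 440; AC50 from a titration from 0.6 nM upwards.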

[2] = AP1 Signaling Pathway (AID 357); conditions: ME-180 AP-1-bla reporter, EGF-induced, beta-lactamase ratio, 5 h; at 7.69 µM (top of the series) unless noted; further: on the % scale 0 is the no-effect control and ±100 the full control effect
Summary of the method: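 AP-1-bla ME-180 cells with beta-lactamase reporter under AP-1 response element, stimulated with EC50 EGF; compounds titrated, 5 hours at 37 degrees Celsius. CCF4 read at 460/530 nm ratio; positive and negative modulators judged by AC50.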

[3] = NFAT Signaling Pathway (AID 444); conditions: Jurkat NFAT-bla M1, carbachol, beta-lactamase ratio, 5 h; at 7.69 µM (top of the series) unless noted;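 further: carbachol stimulus at about its EC50 of 1 µM final; on the % scale 0 is the no-effect control and ±100 the full control effect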
Summary of the method: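 Read-out: CCF4 FRET ratio (460 nm/530 nm) after 1 h RT dye loading, used for %activity and AC50 from titration series. Cells: Jurkat NFAT-β-lactamase/M1 line, treated with compound plus 1 uM carbachol for 5 h, 37 °C.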

[4] = Stat Signaling Pathway (AID 446); conditions: ME-180 (cervical carcinoma) SIE beta-lactamase reporter, IL-6 stimulated, 5 h; at 7.69 µM (top of the series) unless noted;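 further: ME-180 cervical cancer cells given 40 pM IL-6 alongside compound; SIE-controlled beta-lactamase reporter measured as 460/530 nm FRET emission ratio; on the % scale 0 is the no-effect control and ±100 the full control effect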
Summary of the method: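 Overnight-plated ME-180 cells bearing a STAT Inducible Element beta-lactamase reporter; 5 h co-exposure to compound and 40 pM IL-6; values normalized to 300 pM IL-6 and 125 nM JAK inhibitor controls.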

[5] = biological target: Glucocorticoid receptor (Homo sapiens) (UniProt P04150); experiment: GR-GFP Redistribution (AID 450;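 active means compounds whose dose series gives a full or clear partial fitted curve of increased nuclear translocation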; further: potency means the concentration at half of the fitted maximal effect); conditions: U2OS GR-GFP nuclear translocation, laser cytometry, 2 h
Glucocorticoid receptor (Homo sapiens), sequence (P04150 whole entry, looked up, the tested form may be a part): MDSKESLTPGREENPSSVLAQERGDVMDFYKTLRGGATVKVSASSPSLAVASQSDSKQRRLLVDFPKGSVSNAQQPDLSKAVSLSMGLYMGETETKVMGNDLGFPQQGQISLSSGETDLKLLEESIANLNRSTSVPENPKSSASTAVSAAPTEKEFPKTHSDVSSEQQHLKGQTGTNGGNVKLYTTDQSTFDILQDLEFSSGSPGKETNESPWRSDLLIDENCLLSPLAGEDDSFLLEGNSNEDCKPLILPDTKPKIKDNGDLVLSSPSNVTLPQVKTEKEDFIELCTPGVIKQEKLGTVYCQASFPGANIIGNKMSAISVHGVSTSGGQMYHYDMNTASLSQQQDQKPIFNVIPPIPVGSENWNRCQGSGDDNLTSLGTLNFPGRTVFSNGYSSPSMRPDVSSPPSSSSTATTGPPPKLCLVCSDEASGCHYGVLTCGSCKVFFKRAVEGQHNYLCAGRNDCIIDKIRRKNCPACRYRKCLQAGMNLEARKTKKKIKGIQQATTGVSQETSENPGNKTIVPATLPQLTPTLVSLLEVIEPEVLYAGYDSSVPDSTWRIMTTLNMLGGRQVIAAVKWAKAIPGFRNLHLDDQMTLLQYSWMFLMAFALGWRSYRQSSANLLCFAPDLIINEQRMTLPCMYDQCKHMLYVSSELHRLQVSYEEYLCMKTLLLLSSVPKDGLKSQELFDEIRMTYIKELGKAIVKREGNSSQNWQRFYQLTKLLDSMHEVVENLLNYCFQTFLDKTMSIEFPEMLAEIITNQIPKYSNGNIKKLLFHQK

[6] = biological target: Glucocorticoid receptor (Homo sapiens) (UniProt P04150); experiment: GR-EFC Redistribution (AID 451; calls by dose curve; further: potency means the concentration at half of the fitted maximal effect); conditions: CHO-K1 GR-EFC translocation, beta-gal luminescence, 2 h
Summary of the method: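 Translocation of GR-ED fusion to nuclear EA restores b-gal, read by luminescence after 1 h room-temperature detection. Engineered CHO-K1 biosensor cells, 1,000/well, exposed 2 h at 37 C to titrations up to 46 uM final.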

[7] = biological target: Mitogen-activated protein kinase 10 (Mus musculus) (UniProt Q61831); experiment: JNK3 AlphaScreen Assay (AID 530); conditions: JNK3 lysate, c-Jun phosphorylation; series mostly up to 11.4 µM;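 further: kinase came from lysate of stimulated human HepG2 cells; signal reports phosphorylation of biotinylated GST-cJun 1-79 at Ser73 with 10 µM ATP; on the % scale 0 is the no-effect control and ±100 the full control effect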
Summary of the method: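 qHTS titrations with 15 min compound pre-incubation before adding ATP (10 uM final). Read-out: AlphaScreen of Ser73-phosphorylated biotin-GST-cJun using HepG2 lysate JNK3 activated by IL-1β and TNFα.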

[8] = biological target: 3',5'-cyclic-AMP phosphodiesterase 4B (Homo sapiens) (UniProt Q07343); experiment: qHTS Assay for Inhibitors of PDE-IV (AID 607; active means well fitted activation curve with a large enough effect in the main read-out, with a control signal flat, not every such curve was filed as active; further: % of control where 0% means no effect); conditions: HEK293 ACTOne CNG channel cells, membrane potential fluorescence; series mostly up to 22.9 µM
3',5'-cyclic-AMP phosphodiesterase 4B (Homo sapiens), sequence (Q07343 whole entry, looked up): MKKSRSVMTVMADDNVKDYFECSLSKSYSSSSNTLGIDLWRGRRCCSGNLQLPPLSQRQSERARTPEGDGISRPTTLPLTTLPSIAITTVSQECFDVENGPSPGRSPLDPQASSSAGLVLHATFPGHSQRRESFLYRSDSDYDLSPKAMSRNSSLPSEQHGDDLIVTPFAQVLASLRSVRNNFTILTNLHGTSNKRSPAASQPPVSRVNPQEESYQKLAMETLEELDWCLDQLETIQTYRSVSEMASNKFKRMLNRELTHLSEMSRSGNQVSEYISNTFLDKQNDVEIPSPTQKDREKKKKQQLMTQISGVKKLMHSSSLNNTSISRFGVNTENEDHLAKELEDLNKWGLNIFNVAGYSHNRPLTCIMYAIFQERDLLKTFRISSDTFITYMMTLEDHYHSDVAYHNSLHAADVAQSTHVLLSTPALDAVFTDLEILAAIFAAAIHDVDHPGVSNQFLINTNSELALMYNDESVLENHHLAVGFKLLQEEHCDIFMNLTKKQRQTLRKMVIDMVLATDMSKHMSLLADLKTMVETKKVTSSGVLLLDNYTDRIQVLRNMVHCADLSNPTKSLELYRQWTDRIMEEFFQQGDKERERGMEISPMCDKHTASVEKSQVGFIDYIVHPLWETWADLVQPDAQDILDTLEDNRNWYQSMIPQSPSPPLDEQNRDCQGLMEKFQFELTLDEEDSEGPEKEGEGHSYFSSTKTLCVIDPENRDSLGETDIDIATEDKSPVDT
Summary of the method: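 Live HEK293 cells with a modified cyclic nucleotide-gated (CNG) channel report intracellular cAMP via membrane-potential dye fluorescence (ex 535/em 590 nm). Endogenous PDE-IV was targeted. Compounds were tested at up to 22.9 uM final; RO 20-1724 100 uM served as control.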

S=c1nc(-c2nc(=S)[nH]c3c2CCCCCCCCCC3)c2c([nH]1)CCCCCCCCCC2
inactive: Potency [1] > 11.4 µM | activity change, negative = inhibition [2] -8.81% | activity change, negative = inhibition [3] 15.1% | activity, negative = inhibition [4] 9.8% | Potency [5] > 46 µM | Potency [6] > 9.22 µM | Potency [7] | Potency [8]

Cn1ncc2c(Cl)ncnc21
inactive: Potency [1] > 11.4 µM | activity change, negative = inhibition [2] 2.44% | activity change, negative = inhibition [3] 17.9% | activity, negative = inhibition [4] 13.8% | Potency [5] > 46 µM | Potency [6] > 9.22 µM | Potency [7] | Potency [8]

NC1=N[C@H](c2ccc(Cl)cc2)N(c2ccc(S(N)(=O)=O)cc2)C(N)=N1
inactive: Potency [1] > 11.4 µM | activity change, negative = inhibition [2] -2.15% | activity change, negative = inhibition [3] -10.1% | activity, negative = inhibition [4] -0.371% | Potency [5] > 46 µM | Potency [6] > 9.22 µM | Potency [7] | Potency [8]

CCc1ccc(CCC(=O)O)nc1
inactive: Potency [1] > 11.4 µM | activity change, negative = inhibition [2] 0.964% | activity change, negative = inhibition [3] -3.46% | activity, negative = inhibition [4] -13.2% | Potency [5] > 46 µM | Potency [6] > 9.22 µM | Potency [7] | Potency [8]

CN1CCN(CC(=O)Nc2cccc3ccccc23)CC1
inactive: Potency [1] > 11.4 µM | activity change, negative = inhibition [2] -2.71% | activity change, negative = inhibition [3] 5.99% | activity, negative = inhibition [4] 15.2% | Potency [5] > 46 µM | Potency [6] > 9.22 µM | Potency [7] | Potency [8]

O=C(O)C(Cc1ccccc1)Cc1ccccc1
inactive: Potency [1] > 11.4 µM | activity change, negative = inhibition [2] 8.41% | activity change, negative = inhibition [3] 1.48% | activity, negative = inhibition [4] -8.39% | Potency [5] > 46 µM | Potency [6] > 9.22 µM | Potency [7] | Potency [8]

CCCNc1ncnc2[nH]ncc12
inactive: Potency [1] > 11.4 µM | activity change, negative = inhibition [2] -4.57% | activity change, negative = inhibition [3] 5.61% | activity, negative = inhibition [4] -1.7% | Potency [5] > 46 µM | Potency [6] > 9.22 µM | Potency [7] | Potency [8]

NC(=O)/N=C(\N)NC(=O)c1ccccc1
inactive: Potency [1] > 11.4 µM | activity change, negative = inhibition [2] -2.56% | activity change, negative = inhibition [3] 8.99% | activity, negative = inhibition [4] 2.37% | Potency [5] > 46 µM | Potency [6] > 9.22 µM | Potency [7] | Potency [8]

NC(=S)N/N=C\c1c[nH]c2ccccc12
inactive: Potency [1] > 11.4 µM | activity change, negative = inhibition [2] 2.82% | activity change, negative = inhibition [3] -6% | activity, negative = inhibition [4] 13.8% | Potency [5] > 46 µM | Potency [6] > 9.22 µM | Potency [7] | Potency [8]

NCCSS(=O)(=O)CCN
inactive: Potency [1] > 11.4 µM | activity change, negative = inhibition [2] 7.23% | activity change, negative = inhibition [3] 7.63% | activity, negative = inhibition [4] -25% | Potency [5] > 46 µM | Potency [6] > 9.22 µM | Potency [7] | Potency [8]

O=S(=O)(O)n1ccnc1 (tested in a mixture with another compound)
inactive: Potency [1] > 11.4 µM | activity change, negative = inhibition [2] -2.09% | activity change, negative = inhibition [3] 6.55% | activity, negative = inhibition [4] 0.01% | Potency [5] > 46 µM | Potency [6] > 9.22 µM | Potency [7] | Potency [8]

O=C(CN1C(=O)c2ccccc2C1=O)[C@@H](O)CN1C(=O)c2ccccc2C1=O
inactive: Potency [1] > 11.4 µM | activity change, negative = inhibition [2] -10.3% | activity change, negative = inhibition [3] 13.9% | activity, negative = inhibition [4] -0.0648% | Potency [5] > 46 µM | Potency [6] > 9.22 µM | Potency [7] | Potency [8]

CNC/C(Cl)=N/S(=O)(=O)c1ccc(C)cc1
inactive: Potency [1] > 11.4 µM | activity change, negative = inhibition [2] -4.53% | activity change, negative = inhibition [3] 8.45% | activity, negative = inhibition [4] 2.28% | Potency [5] > 46 µM | Potency [6] > 9.22 µM | Potency [7] | Potency [8]

CCN(CC(=O)O)C(=O)c1cccnc1
inactive: Potency [1] > 11.4 µM | activity change, negative = inhibition [2] -4.46% | activity change, negative = inhibition [3] 5.05% | activity, negative = inhibition [4] -6.57% | Potency [5] > 46 µM | Potency [6] > 9.22 µM | Potency [7] | Potency [8]

CC(=O)Nc1nc2ncc(C=O)nc2c(=O)[nH]1
inactive: Potency [1] > 11.4 µM | activity change, negative = inhibition [2] -2.43% | activity change, negative = inhibition [3] 17.3% | activity, negative = inhibition [4] 5.76% | Potency [5] > 46 µM | Potency [6] > 9.22 µM | Potency [7] | Potency [8]
